Results reported in the supplement of paper PMC10849652.
Of roughly 7,900 targets only a part is listed; those with a hit were picked by preference. About 0.6% of all pairs of compound and target were hits.

How the values were obtained:
Test in all cases: log2 fold change, soluble protein after heating vs DMSO (PISA); higher = thermal stabilisation; K562 cells, 10 uM, 30 min; active = over 0.2 and 3.5 SD of the protein, either way, in both replicates (recomputed)
[1] = compound: C1COCCN1CCN2C3=CC=CC=C3N=C2NC(=O)C4=CC(=CC=C4)[N+](=O)[O-] [IRAK-1-4 Inhibitor I]
Procedure, shortened: (§1)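 K562 cells at 2×10^6 cells/mL were treated with 10 μM compound for 30 min. Aliquots were heated for 3 min across 48°C-58°C, pooled, and extracted in PBS with 0.5% NP-40 at 4°C; soluble protein was the supernatant after 21,000xg for 90 min. Soluble protein was quantified by TMTpro 16plex LC-MS/MS with channel sums equalised, and reported as log2 fold change in thermal stability against DMSO controls, with values from duplicates.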

[2] = compound: C=CC(=O)N1CCC[C@@H](n2nc(-c3ccc(Oc4ccccc4)cc3)c3c(N)ncnc32)C1 [ibrutinib]
Procedure, shortened: as §1

[3] = compound: CC(=O)c1cnc2ccc(-c3cc(Cl)c(O)c(Cl)c3)nc2c1N[C@H]1CC[C@H](CN(C)C)CC1
Procedure, shortened: as §1

[4] = compound: CC(C)(C)Cn1c(N)nc2ccc(-c3[nH]c(C(C)(C)C)nc3-c3ccc(F)cc3)nc21 [ralimetinib]
Procedure, shortened: as §1

[5] = compound: CC(C)(O)CC(=O)NCCn1ccc2ncnc(Nc3ccc(Oc4cccc(C(F)(F)F)c4)c(Cl)c3)c21
Procedure, shortened: as §1

[6] = compound: CC(C)C1=C2N=C(C=C(N2N=C1)NCC3=CC=CC=C3)NCCCCCCN
Procedure, shortened: as §1

[7] = compound: CC(C)C[C@@H](C=O)NC(=O)[C@H](CC(C)C)NC(=O)[C@H](CC(C)C)NC(=O)OCc1ccccc1
Procedure, shortened: as §1

[8] = compound: CC(C)N(C[C@H]1O[C@@H](n2cnc3c(N)ncnc32)[C@H](O)[C@@H]1O)[C@H]1C[C@@H](CCc2nc3cc(C(C)(C)C)ccc3[nH]2)C1 [pinometostat]
Procedure, shortened: as §1

[9] = compound: CC1=C(C(CC(=O)N1)C2=CC=C(C=C2)C(F)(F)F)C(=O)NC3=C(C=C4C(=C3)C=NN4)F
Procedure, shortened: as §1

[10] = compound: CC1=C(C2=C(C=C1)C(=O)C3=CC=CC=C3N2CCCN)C
Procedure, shortened: as §1

[11] = compound: CC1=C(C=C(C=C1)NC(=O)C2=CC(=CC=C2)C(C)(C)C#N)NC3=CC4=C(C=C3)N=CN(C4=O)C
Procedure, shortened: as §1

[12] = compound: CC1=C(C=C(C=C1)NC(=O)C2=CC(=CC=C2)N(C)C)NC(=O)C3=CC=C(C=C3)O
Procedure, shortened: as §1

[13] = compound: CC1=CC=C(C=C1)SC2=C3C=C(SC3=CN=C2)C(=O)N
Procedure, shortened: as §1

[14] = compound: CC1=NC(=CC=C1)C2=C(N=C(N2)C(C)(C)C)C3=CC4=NC=CN=C4C=C3
Procedure, shortened: as §1

[15] = compound: CCCCN(Cc1ccc(C(=O)NO)cc1)C(=O)Nc1ccccc1 [Nexturastat A]
Procedure, shortened: as §1

[16] = compound: CCCS(=O)(=O)Nc1ccc(F)c(C(=O)c2c[nH]c3ncc(-c4ccc(Cl)cc4)cc23)c1F [vemurafenib]
Procedure, shortened: as §1

[17] = compound: CCCS(=O)(=O)Nc1ccc(F)c(C(=O)c2c[nH]c3ncc(Cl)cc23)c1F
Procedure, shortened: as §1

[18] = compound: CCCc1cc(C)[nH]c(=O)c1CNC(=O)c1cc(-c2ccnc(N3CCN(C)CC3)c2)cc2c1cnn2C(C)C
Procedure, shortened: as §1

[19] = compound: CCN(CC)Cc1ccc2cc(COC(=O)Nc3ccc(C(=O)NO)cc3)ccc2c1 [givinostat]
Procedure, shortened: as §1

[20] = compound: CCN(CCCOc1ccc2c(Nc3cc(CC(=O)Nc4cccc(F)c4)[nH]n3)ncnc2c1)CCOP(=O)(O)O [barasertib]
Procedure, shortened: as §1

Measured: log2 fold change

NAP1L1 (UniProt P55209)
inactive: [1] 0.04 | [2] -0.041 | [3] -0.012 | [4] -0.003 | [5] 0.021 | [6] 0.017 | [7] 0.021 | [8] -0.029 | [9] 0.105 | [10] 0.004 | [11] 0.042 | [12] 0.005 | [13] -0.002 | [14] 0.035 | [15] -0.003 | [16] 0.04 | [17] 0.011 | [18] 0.028 | [19] -0.08 | [20] 0.061

MT-ATP6 (UniProt P00846)
Sequence of UniProt P00846 (P00846 whole entry, looked up): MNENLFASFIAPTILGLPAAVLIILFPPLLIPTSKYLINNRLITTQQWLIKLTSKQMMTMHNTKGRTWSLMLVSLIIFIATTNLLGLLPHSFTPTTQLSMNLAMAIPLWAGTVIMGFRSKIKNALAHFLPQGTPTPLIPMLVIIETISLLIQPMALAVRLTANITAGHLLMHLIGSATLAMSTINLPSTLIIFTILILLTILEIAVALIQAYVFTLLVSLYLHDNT
inactive: [1] 0 | [2] -0.68 | [3] -0.178 | [4] -0.178 | [5] -0.033 | [6] -0.06 | [7] -0.165 | [8] -0.162 | [9] -0.218 | [10] -0.072 | [11] -0.009 | [12] 0.041 | [13] 0.008 | [14] 0.026 | [15] -0.133 | [16] -0.159 | [17] -0.043 | [18] -0.014 | [19] -0.074 | [20] 0.567

NOP2 isoform 4 (UniProt P46087)
inactive: [1] -0.111 | [2] -0.278 | [3] 0.308 | [4] 0.205 | [5] 0.163 | [6] 0.241 | [7] 0.194 | [8] 0.325 | [9] -0.062 | [10] -0.474 | [11] -0.031 | [12] -0.062 | [13] -0.105 | [14] -0.264 | [15] 0.2 | [16] -0.433 | [17] -0.051 | [18] 0.172 | [19] 0.178 | [20] -0.223

MRPS22 (UniProt P82650)
inactive: [1] -0.027 | [2] 0.051 | [3] -0.02 | [4] 0.017 | [5] -0.102 | [6] -0.11 | [7] 0.04 | [8] 0.007 | [9] -0.013 | [10] -0.175 | [11] 0.041 | [12] -0.029 | [13] 0.022 | [14] -0.018 | [15] 0.092 | [16] -0.024 | [17] 0.037 | [18] 0.049 | [19] 0.032 | [20] -0.055

NDUFAF6 (UniProt Q330K2)
inactive: [1] 0.129 | [2] -0.044 | [3] -0.107 | [4] 0.039 | [5] -0.214 | [6] -0.235 | [7] 0.083 | [8] -0.132 | [9] 0.091 | [10] -0.109 | [11] 0.055 | [12] 0.068 | [13] 0.169 | [14] 0.024 | [15] -0.052 | [16] -0.055 | [17] 0.035 | [18] -0.088 | [19] -0.063 | [20] -0.01

NFX1 (UniProt Q12986)
Sequence of UniProt Q12986 (Q12986 whole entry, looked up): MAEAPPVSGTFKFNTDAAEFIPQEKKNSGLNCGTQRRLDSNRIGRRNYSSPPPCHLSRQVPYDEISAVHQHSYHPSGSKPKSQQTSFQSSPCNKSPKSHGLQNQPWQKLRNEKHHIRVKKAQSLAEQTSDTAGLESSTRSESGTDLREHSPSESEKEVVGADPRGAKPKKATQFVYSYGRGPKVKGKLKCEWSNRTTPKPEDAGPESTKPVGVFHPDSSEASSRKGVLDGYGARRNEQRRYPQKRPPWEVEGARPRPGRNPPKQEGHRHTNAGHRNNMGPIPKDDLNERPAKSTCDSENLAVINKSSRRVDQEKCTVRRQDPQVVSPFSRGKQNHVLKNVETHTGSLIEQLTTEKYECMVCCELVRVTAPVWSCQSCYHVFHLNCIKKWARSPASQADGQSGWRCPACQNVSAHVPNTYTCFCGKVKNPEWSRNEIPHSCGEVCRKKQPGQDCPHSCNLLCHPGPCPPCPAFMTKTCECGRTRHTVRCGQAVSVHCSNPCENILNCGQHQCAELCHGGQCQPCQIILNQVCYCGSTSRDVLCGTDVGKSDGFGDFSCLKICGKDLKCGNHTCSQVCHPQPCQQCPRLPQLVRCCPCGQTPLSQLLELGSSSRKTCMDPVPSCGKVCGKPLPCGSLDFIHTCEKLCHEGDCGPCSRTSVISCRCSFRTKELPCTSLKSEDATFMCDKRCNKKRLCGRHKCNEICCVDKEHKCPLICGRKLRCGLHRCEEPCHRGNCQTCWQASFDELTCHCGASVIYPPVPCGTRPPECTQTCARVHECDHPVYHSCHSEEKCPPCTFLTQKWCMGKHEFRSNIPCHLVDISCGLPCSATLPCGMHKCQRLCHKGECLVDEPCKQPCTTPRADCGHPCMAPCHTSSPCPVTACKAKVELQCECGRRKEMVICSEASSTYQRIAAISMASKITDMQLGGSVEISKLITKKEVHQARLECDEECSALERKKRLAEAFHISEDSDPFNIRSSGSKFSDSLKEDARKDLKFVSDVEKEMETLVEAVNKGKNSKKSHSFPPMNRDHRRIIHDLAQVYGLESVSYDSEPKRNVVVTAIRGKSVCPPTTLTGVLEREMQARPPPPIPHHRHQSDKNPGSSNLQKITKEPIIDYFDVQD
inactive: [1] -0.028 | [2] 0.083 | [3] -0.002 | [4] 0.178 | [5] 0.099 | [6] -0.051 | [7] 0.227 | [8] 0.182 | [9] 0.011 | [10] -0.043 | [11] -0.113 | [12] 0.051 | [13] -0.082 | [14] 0.004 | [15] 0.287 | [16] 0.148 | [17] -0.032 | [18] 0.17 | [19] 0 | [20] -0.125

NSDHL (UniProt Q15738)
inactive: [1] 0.004 | [2] 0.193 | [3] -0.049 | [4] -0.01 | [5] 0.173 | [6] -0.084 | [7] -0.024 | [8] -0.078 | [9] -0.021 | [10] 0.056 | [11] 0.073 | [12] -0.005 | [13] 0.029 | [14] -0.001 | [15] -0.111 | [16] 0.07 | [17] -0.027 | [18] -0.031 | [19] -0.013 | [20] -0.004

MRPS33 (UniProt Q9Y291)
inactive: [1] -0.006 | [2] 0.022 | [3] -0.004 | [4] -0.038 | [5] -0.069 | [6] -0.034 | [7] 0.122 | [8] 0.096 | [9] 0.096 | [10] -0.158 | [11] 0.075 | [12] -0.078 | [13] -0.025 | [14] -0.004 | [15] 0.098 | [16] 0.023 | [17] 0.073 | [18] -0.042 | [19] 0.043 | [20] -0.015

NCKAP1 isoform 2 (UniProt Q9Y2A7)
Sequence of UniProt Q9Y2A7 (Q9Y2A7 whole entry, looked up): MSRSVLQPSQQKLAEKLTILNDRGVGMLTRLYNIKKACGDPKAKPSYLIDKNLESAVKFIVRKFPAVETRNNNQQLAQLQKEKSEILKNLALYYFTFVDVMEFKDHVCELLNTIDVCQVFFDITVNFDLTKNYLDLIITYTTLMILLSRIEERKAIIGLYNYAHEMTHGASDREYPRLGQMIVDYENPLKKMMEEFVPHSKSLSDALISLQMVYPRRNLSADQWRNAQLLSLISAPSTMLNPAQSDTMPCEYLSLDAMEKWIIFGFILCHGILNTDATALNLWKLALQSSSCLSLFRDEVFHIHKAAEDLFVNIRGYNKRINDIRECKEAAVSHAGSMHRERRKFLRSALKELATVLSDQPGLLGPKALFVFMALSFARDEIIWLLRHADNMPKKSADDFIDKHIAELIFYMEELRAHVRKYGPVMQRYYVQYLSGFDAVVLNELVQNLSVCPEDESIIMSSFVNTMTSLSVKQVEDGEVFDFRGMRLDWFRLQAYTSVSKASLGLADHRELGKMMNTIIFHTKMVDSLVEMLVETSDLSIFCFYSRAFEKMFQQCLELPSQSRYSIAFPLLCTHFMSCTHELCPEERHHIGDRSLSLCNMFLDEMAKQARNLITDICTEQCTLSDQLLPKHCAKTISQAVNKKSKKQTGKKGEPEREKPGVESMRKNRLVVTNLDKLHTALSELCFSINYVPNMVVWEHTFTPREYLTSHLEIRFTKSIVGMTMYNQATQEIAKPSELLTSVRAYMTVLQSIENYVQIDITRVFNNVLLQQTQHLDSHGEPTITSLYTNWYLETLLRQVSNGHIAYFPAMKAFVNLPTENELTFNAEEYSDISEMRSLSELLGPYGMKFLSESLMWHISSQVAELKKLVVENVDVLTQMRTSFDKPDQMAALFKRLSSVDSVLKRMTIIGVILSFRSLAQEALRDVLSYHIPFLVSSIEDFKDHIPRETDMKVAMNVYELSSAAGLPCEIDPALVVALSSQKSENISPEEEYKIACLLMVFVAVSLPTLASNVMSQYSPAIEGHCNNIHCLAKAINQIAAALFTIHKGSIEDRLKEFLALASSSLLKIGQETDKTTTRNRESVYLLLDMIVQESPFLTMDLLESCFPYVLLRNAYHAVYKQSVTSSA
inactive: [1] 0 | [2] 0.002 | [3] -0.063 | [4] 0.07 | [5] -0.038 | [6] -0.047 | [7] -0.037 | [8] 0.01 | [9] 0.017 | [10] -0.009 | [11] 0.039 | [12] 0.009 | [13] 0.004 | [14] 0.033 | [15] 0.02 | [16] 0.036 | [17] 0.015 | [18] 0.064 | [19] 0.021 | [20] -0.009

NUP210 (UniProt Q8TEM1)
active: [6] -0.52
inactive: [1] 0.005 | [2] -0.025 | [3] -0.038 | [4] -0.069 | [5] -0.176 | [7] -0.007 | [8] 0.001 | [9] 0.026 | [10] 0.047 | [11] -0.029 | [12] 0.052 | [13] 0.084 | [14] 0.035 | [15] -0.08 | [16] -0.002 | [17] 0.058 | [18] -0.05 | [19] -0.017 | [20] 0.029

NUP205 (UniProt Q92621)
Sequence of UniProt Q92621 (Q92621 whole entry, looked up): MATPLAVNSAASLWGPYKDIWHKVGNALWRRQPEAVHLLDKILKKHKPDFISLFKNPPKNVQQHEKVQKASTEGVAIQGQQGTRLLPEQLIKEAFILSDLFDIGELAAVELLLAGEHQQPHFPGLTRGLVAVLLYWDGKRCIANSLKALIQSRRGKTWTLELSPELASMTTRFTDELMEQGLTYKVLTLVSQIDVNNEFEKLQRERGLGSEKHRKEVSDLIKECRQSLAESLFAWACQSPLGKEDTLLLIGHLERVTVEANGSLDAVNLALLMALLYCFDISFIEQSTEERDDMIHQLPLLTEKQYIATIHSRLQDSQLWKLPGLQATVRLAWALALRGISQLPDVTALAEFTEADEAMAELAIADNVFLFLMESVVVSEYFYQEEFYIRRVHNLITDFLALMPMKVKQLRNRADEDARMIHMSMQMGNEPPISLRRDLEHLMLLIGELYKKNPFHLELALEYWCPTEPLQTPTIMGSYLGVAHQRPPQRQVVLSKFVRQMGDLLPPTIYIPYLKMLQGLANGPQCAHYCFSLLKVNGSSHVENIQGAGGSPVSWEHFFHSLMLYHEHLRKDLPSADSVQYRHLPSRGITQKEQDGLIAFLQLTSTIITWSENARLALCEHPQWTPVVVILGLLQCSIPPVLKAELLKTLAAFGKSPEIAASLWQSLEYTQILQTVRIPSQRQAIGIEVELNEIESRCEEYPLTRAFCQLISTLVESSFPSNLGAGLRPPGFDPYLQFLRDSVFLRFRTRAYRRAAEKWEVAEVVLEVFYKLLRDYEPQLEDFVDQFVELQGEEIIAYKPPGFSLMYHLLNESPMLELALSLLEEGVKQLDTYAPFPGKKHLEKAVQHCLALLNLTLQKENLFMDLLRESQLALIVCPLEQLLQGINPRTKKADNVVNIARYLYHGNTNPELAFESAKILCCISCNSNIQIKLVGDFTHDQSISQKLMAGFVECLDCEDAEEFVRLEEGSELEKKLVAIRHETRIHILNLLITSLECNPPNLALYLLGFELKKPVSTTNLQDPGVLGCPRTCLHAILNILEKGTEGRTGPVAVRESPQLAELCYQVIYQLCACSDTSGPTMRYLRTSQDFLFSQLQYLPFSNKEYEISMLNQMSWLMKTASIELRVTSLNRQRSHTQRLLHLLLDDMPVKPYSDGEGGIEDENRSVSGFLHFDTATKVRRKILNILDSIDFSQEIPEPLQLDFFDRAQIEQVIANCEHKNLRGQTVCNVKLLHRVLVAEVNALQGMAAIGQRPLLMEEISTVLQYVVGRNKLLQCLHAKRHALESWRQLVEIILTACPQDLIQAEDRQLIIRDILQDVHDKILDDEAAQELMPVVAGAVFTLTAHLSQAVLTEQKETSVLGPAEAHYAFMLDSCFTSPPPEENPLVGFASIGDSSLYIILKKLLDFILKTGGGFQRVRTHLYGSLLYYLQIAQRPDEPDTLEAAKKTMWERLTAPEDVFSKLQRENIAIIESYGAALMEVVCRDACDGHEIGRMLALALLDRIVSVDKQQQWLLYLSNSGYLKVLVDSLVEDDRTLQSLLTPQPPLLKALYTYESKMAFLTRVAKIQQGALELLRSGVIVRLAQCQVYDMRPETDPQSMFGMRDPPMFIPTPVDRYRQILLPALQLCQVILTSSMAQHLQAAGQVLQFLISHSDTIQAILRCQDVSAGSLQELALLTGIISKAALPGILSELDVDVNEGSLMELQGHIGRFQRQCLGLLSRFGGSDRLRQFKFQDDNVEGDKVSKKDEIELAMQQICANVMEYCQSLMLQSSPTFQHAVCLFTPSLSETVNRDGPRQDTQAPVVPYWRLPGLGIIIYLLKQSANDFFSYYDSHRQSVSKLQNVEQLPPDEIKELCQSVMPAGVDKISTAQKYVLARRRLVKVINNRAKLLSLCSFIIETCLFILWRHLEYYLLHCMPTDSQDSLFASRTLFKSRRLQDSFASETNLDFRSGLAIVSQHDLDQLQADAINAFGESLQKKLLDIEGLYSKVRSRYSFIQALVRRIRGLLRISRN
inactive: [1] -0.035 | [2] -0.038 | [3] -0.1 | [4] -0.027 | [5] 0.032 | [6] -0.167 | [7] -0.058 | [8] 0 | [9] -0.005 | [10] 0.018 | [11] 0.009 | [12] 0.018 | [13] 0.002 | [14] 0.075 | [15] 0.151 | [16] 0.059 | [17] 0.084 | [18] -0.016 | [19] 0.076 | [20] 0.044

MRPS12 (UniProt O15235)
inactive: [1] 0.05 | [2] -0.031 | [3] -0.033 | [4] -0.017 | [5] -0.053 | [6] -0.123 | [7] 0.092 | [8] 0.111 | [9] 0.014 | [10] -0.224 | [11] -0.034 | [12] -0.094 | [13] 0.054 | [14] -0.069 | [15] 0.201 | [16] -0.146 | [17] 0.032 | [18] -0.002 | [19] 0.077 | [20] -0.054

NOP53 (UniProt Q9NZM5)
active: [10] -1.19
inactive: [1] -0.209 | [2] 0.018 | [3] 0.303 | [4] 0.212 | [5] 0.411 | [6] 0.233 | [7] 0.089 | [8] 0.321 | [9] -0.016 | [11] -0.052 | [12] 0.005 | [13] -0.073 | [14] -0.163 | [15] 0.264 | [16] -0.154 | [17] -0.147 | [18] 0.204 | [19] 0.048 | [20] -0.105

MYH11 isoform 2 (UniProt P35749)
inactive: [1] 0.035 | [2] -0.013 | [3] 0.028 | [4] -0.016 | [5] -0.107 | [6] 0.056 | [7] -0.002 | [8] -0.042 | [9] 0.027 | [10] -0.024 | [11] 0.009 | [12] 0.057 | [13] -0.003 | [14] 0.004 | [15] -0.014 | [16] 0.051 | [17] -0.006 | [18] -0.253 | [19] 0.032 | [20] 0.057

NFYC (UniProt Q13952)
Sequence of UniProt Q13952 (Q13952 whole entry, looked up): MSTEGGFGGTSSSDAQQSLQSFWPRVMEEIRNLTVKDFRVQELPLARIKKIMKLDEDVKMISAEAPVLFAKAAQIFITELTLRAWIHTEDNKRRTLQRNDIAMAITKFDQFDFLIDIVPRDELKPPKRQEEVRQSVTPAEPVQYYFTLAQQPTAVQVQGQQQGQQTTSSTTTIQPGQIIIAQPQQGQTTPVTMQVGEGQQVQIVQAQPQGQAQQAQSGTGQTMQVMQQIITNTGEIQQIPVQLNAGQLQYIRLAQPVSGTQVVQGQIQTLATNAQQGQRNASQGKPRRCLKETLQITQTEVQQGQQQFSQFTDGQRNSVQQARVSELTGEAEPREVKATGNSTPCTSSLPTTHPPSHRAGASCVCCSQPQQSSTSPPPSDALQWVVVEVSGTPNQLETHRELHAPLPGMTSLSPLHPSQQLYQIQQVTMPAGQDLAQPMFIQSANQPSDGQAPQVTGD
inactive: [1] -0.023 | [2] -0.042 | [3] -0.023 | [4] -0.09 | [5] -0.046 | [6] 0.019 | [7] -0.061 | [8] -0.087 | [9] 0.046 | [11] 0.005 | [12] 0.011 | [13] -0.061 | [14] 0.019 | [15] -0.087 | [16] -0.006 | [17] -0.001 | [18] -0.031 | [19] 0.001 | [20] 0.028
active: [10] 0.332
